CSC inhib = cancer stem cell inhibition | cancer stem cell-like cells viability, luminescence | inhibition, % at 7.5 µM | actives 1.1% (n = 300,000); in the data active = inhibition above about 75%; tested in HMLE shEcad cells
Calb FLC = affects C. albicans growth with fluconazole | C. albicans CaCi-2 (fluconazole-resistant clinical isolate) + fluconazole, Alamar Blue growth, 48 h | growth inhibition, % (concentration not given with the values) | actives 0.57% (n = 300,000);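 active = growth inhibition above about 58% in most replicates, limit read from the data, passing the limit was not always enough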;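 also: all wells also contain fluconazole at 8 µg/ml as a sub-toxic cotreatment; 0% = median of DMSO wells and 100% = median of geldanamycin control wells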
PP1 counter = blocks human PP1-alpha phosphatase, a PP5 counter-screen | P62136 | purified PP1alpha, OMFP fluorescence | inhibition, % at 6.7 µM | actives 0.9% (n = 320,000);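 active = inhibition above the mean inhibition of all tested compounds plus 3 SD, computed separately for each screening campaign, cut at about 15% in these data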
Target sequence (P62136 whole entry, looked up): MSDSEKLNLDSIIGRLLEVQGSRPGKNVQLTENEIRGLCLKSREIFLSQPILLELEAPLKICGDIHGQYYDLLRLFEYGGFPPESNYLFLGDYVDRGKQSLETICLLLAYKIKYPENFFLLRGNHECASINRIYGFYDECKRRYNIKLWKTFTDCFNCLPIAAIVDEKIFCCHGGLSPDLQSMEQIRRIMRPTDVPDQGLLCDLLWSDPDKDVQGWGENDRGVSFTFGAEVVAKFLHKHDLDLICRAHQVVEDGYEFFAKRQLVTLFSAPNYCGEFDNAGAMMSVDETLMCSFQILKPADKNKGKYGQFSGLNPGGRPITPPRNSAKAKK
Mdm2-MdmX inh = inhibitors of human Mdm2/MdmX interaction. SaOS-2 split-luciferase Mdm2/MdmX complementation, luminescence. inhibition, % at 8 µM. actives 3% (n = 330,000). AID 485346;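 active = inhibition of at least 50% at 8 µM in the primary screen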
Beta cell apopt = beta cell apoptosis inhibition. INS-1E cytokine-induced death, ATP luminescence, 48 h; percent of positive-control rescue, neutral wells zero. protection from apoptosis, % (no concentration beside the values). actives 0.8% (n = 300,000). AID 435005;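 active = Every replicate reaches about 75%, or at least half do and their mean reaches it too, limit read from the data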;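 also: 0% = cytokine-treated negative control wells and 100% = positive control rescue; higher means more ATP so stronger rescue from cytokine killing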
PP5 primary = inhibitors of human protein phosphatase 5 (PP5); P53041; inhibition, % at 6.7 µM; purified PP5c, OMFP substrate fluorescence; actives 0.18% (n = 320,000);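 active = inhibition above the campaign's mean inhibition across all tested compounds plus 3 SD, cut at about 9.5% in these data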;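 also: 0% = DMSO only and 100% = 100 µM cantharidin control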
PP1 inh confirm = confirmation of human PP1 phosphatase inhibitors | shares compounds with PP1 counter | purified PP1alpha, OMFP substrate fluorescence | inhibition, % at 6.7 µM | actives 52% (n = 1,900);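 active = mean PP1 inhibition above a set limit taken from the earlier primary screen, cut at about 15% in these data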
PP5 inh counter = PP5 phosphatase inhibition, counter-screen for PP1 inhibitors; purified PP5c, OMFP fluorescence; AID 2360; actives 4% (n = 1,900); inhibition, % at 6.7 µM; shares compounds with PP1 counter;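 active = mean PP5 inhibition over triplicate wells above about 9.5% taken from the earlier PP1 screen, limit read from the data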
* hit, by the source's call. Rows were chosen to be rich in hits. Some 4.9% of all compounds tested hit in one or more screens of this group.

What do the screens show for `Cc1ccccc1NC(=O)C1C2CCC(O2)C1C(=O)O` (configuration not stated)?
CSC inhib: 14.4; Calb FLC: -2.0; PP1 counter: 50.8*; Mdm2-MdmX inh: -7.7; Beta cell apopt: -3.0; PP5 primary: 62.8*; PP1 inh confirm: 31.7*; PP5 inh counter: 40.6*

Results for Cc1ccc(C)n1-c1ccc(-n2cnnn2)cc1 ?
CSC inhib: -11.0; Calb FLC: 1.8; PP1 counter: 24.9*; Mdm2-MdmX inh: -7.1; PP5 primary: 1.3; PP1 inh confirm: 15.3*; PP5 inh counter: -1.4

What do the screens show for `CCCn1c(N)c(C(=O)CSc2nc(C)nc3sc(C)c(C)c23)c(=O)[nH]c1=O`?
CSC inhib: 6.2; Calb FLC: -3.2; PP1 counter: 22.3*; Mdm2-MdmX inh: 22.8; Beta cell apopt: -4.7; PP5 primary: -1.6; PP1 inh confirm: -0.6; PP5 inh counter: -4.0

How did Cc1ccc(F)cc1NC(=O)C1C2CCC(O2)C1C(=O)O (configuration not stated) do in these assays?
CSC inhib: 11.9; Calb FLC: -6.9; PP1 counter: 55.2*; Mdm2-MdmX inh: 12.8; Beta cell apopt: -1.8; PP5 primary: 63.5*; PP1 inh confirm: 20.4*; PP5 inh counter: 25.9*

Results for CC(Nc1nc(-c2ccc(F)cc2)cs1)c1nc2cc(Cl)c(Cl)cc2n1CCOCCO (configuration not stated) ?
CSC inhib: -1.8; Calb FLC: -4.8; PP1 counter: 4.8; Mdm2-MdmX inh: 30.3; Beta cell apopt: 6.5; PP5 primary: 0.6

What do the screens show for `COc1ccc2c(c1)cc(C(=O)N/N=C/c1c(O)c(C(=O)O)cc3ccccc13)n2C`?
CSC inhib: -18.0; Calb FLC: 20.6; PP1 counter: 34.8*; Mdm2-MdmX inh: 7.3; Beta cell apopt: -1.1; PP5 primary: 3.7; PP1 inh confirm: 29.8*; PP5 inh counter: 0.6

Results for CCOc1ccc(Cl)cc1S(=O)(=O)n1cnc2ccccc21 ?
CSC inhib: 58.5; Calb FLC: 9.4; PP1 counter: -0.8; Mdm2-MdmX inh: 37.3; Beta cell apopt: 2.0; PP5 primary: 3.6

How did COc1cc(C2CC(=O)Oc3cc4c(cc32)OCO4)cc(OC)c1OC (configuration not stated) do in these assays?
Mdm2-MdmX inh: 11.3

How did FC(F)(F)c1cccc(NC(=S)Nc2ccc(Cl)c(Cl)c2)c1 do in these assays?
CSC inhib: 42.1; Calb FLC: -5.2; PP1 counter: -1.0; Mdm2-MdmX inh: 47.1; Beta cell apopt: 13.6; PP5 primary: 3.2

Results for CCCOc1ccc(C2C(C(=O)c3cc4ccccc4o3)=C(O)C(=O)N2c2cc(C)on2)cc1OC (configuration not stated) ?
CSC inhib: -10.7; Calb FLC: 2.4; PP1 counter: 33.3*; Mdm2-MdmX inh: -6.4; Beta cell apopt: -5.3; PP5 primary: 5.0; PP1 inh confirm: 36.8*; PP5 inh counter: -1.5

Results for O=C(O)C1C2CCC(O2)C1C(=O)Nc1ccccc1Br (configuration not stated) ?
CSC inhib: -8.5; Calb FLC: -0.1; PP1 counter: 68.4*; Mdm2-MdmX inh: 23.3; Beta cell apopt: 0.4; PP5 primary: 68.4*; PP1 inh confirm: 25.1*; PP5 inh counter: 32.5*

What do the screens show for `CCOC(=O)c1c(-c2ccc(-c3ccccc3)cc2)csc1NC(=O)C1C2CCC(O2)C1C(=O)O` (configuration not stated)?
CSC inhib: 37.2; Calb FLC: 0.5; PP1 counter: 22.2*; Mdm2-MdmX inh: 9.7; Beta cell apopt: -8.0; PP5 primary: 11.1*; PP1 inh confirm: 14.9; PP5 inh counter: 3.1

What do the screens show for `CCC(CC)C1C(C#N)=C(N)Oc2n[nH]c(-c3ccccc3)c21` (configuration not stated)?
CSC inhib: 33.2; Calb FLC: 3.7; PP1 counter: -0.6; Mdm2-MdmX inh: 35.5; Beta cell apopt: 3.0; PP5 primary: 2.8

What do the screens show for `CC1(c2ccccc2)CC(C)(C)N2C(=O)C(=O)c3cccc1c32` (configuration not stated)?
CSC inhib: 0.7; Calb FLC: 6.9; PP1 counter: 23.6*; Mdm2-MdmX inh: 32.2; Beta cell apopt: -8.9; PP5 primary: 0.2; PP1 inh confirm: 17.5*; PP5 inh counter: -1.5

What do the screens show for `O=C(CCl)Nc1ccccc1C(=O)Nc1ccc2c(c1)OCO2`?
CSC inhib: 14.0; Calb FLC: 25.4; PP1 counter: -1.0; Mdm2-MdmX inh: 30.3; Beta cell apopt: -22.7; PP5 primary: -1.6

What do the screens show for `O=c1cc2oc3cc(O)c(O)cc3c(-c3ccccc3[N+](=O)[O-])c-2cc1O`?
CSC inhib: 95.5*; Calb FLC: 88.1*; PP1 counter: 25.8*; Mdm2-MdmX inh: 49.1; Beta cell apopt: 36.5; PP5 primary: 9.3; PP1 inh confirm: 14.2; PP5 inh counter: 1.5

How did CCCCn1c(N)c(N(CC(C)C)C(=O)C2=NN(c3cc(C)ccc3C)C(=O)CC2)c(=O)[nH]c1=O do in these assays?
CSC inhib: 7.6; Calb FLC: -5.0; PP1 counter: -2.5; Mdm2-MdmX inh: 9.4; Beta cell apopt: 5.7; PP5 primary: -1.1

Results for COc1ccc(CCNC(=O)C(C)SCc2ccccc2)cc1 (configuration not stated) ?
CSC inhib: -4.1; Calb FLC: 16.0; PP1 counter: -1.2; Mdm2-MdmX inh: -0.2; Beta cell apopt: 3.6; PP5 primary: -0.3

Results for C#CCN1c2ccccc2Sc2cccnc21 ?
CSC inhib: -4.2; Calb FLC: 3.7; PP1 counter: -4.0; Mdm2-MdmX inh: -6.2; Beta cell apopt: 4.5; PP5 primary: -2.1

How did CCNC(=S)N(CCc1c(C)[nH]c2ccccc12)Cc1cccnc1 do in these assays?
CSC inhib: -1.6; PP1 counter: 0.0; Mdm2-MdmX inh: -18.6; Beta cell apopt: -6.7; PP5 primary: 1.4

What do the screens show for `COc1ccc(NC(=O)CN2C(=O)NC(C)(c3ccccc3)C2=O)cc1Cl` (configuration not stated)?
CSC inhib: 19.0; Calb FLC: -3.9; PP1 counter: -87.7; Mdm2-MdmX inh: 8.2; Beta cell apopt: -1.3; PP5 primary: 1.2; PP1 inh confirm: 1.4; PP5 inh counter: 2.3

How did Cc1cc(/C=C2\SC(=O)N(C)C2=O)c(C)n1-c1ccc(O)cc1 do in these assays?
CSC inhib: -5.3; Calb FLC: 13.1; PP1 counter: -2.5; Mdm2-MdmX inh: 14.8; Beta cell apopt: 6.3; PP5 primary: 6.2

How did COc1cccc(CN2C(=O)C3CCCN3c3ccc(S(=O)(=O)N4CCOCC4)cc32)c1 (configuration not stated) do in these assays?
CSC inhib: 3.6; Calb FLC: 0.1; PP1 counter: 26.1*; Mdm2-MdmX inh: -12.9; Beta cell apopt: 7.7; PP5 primary: 1.6; PP1 inh confirm: 25.3*; PP5 inh counter: 0.2

Bioassay records (PubChem)
